Where “and” joins values, the source holds several entries; their conditions need not be identical. Equal values may be shown once. Where a name gives a salt, the structure may show the parent alone.

Holding throughout (assay): cell viability relative to vehicle control; higher = less cytotoxic
Common to all, as to conditions: 10 µM

One experiment has as its system K562. A digest of the protocol: (§1)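 Screening covered the Selleck bioactive, kinase and epigenetic probe libraries, less identity-inconsistent compounds, on CRISPR-edited mutant clones and isogenic wild-type clones of four leukaemia lines. Cells, at 2000 per well in 50 µL medium, received a single 10 µM acoustically dispensed dose. After 48 h the supernatant was removed and CellTiter-Glo luminescence was read. Viability was analysed in Genedata Screener as percent of the on-plate vehicle control.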

For the next experiment, the system named is MARIMO. A digest of the protocol: as §1
Another experiment concerns MOLM14. The gist of the method: as §1
A further experiment has as its system OCI-AML2. The gist of the method:
as §1

By cell viability is commonly meant a read-out of living cells in per cent, often relative to untreated cells. On to `COC(=O)N[C@H](C(=O)N1CCC[C@H]1c1ncc(-c2ccc(-c3ccc(-c4cnc([C@@H]5CCCN5C(=O)[C@@H](NC(=O)OC)C(C)C)[nH]4)cc3)cc2)[nH]1)C(C)C`, for which the cell viability in the experiment on K562 (SRSF2 genotype: SRSF2 P95H/wt) is 93.2% and 92%; in the experiment with K562 (SRSF2 genotype: SRSF2 wt/wt) it was 89.7%; with MARIMO (SRSF2 genotype: SRSF2 P95H/wt) it was 72.4%; with MARIMO (SRSF2 genotype: SRSF2 wt/wt) it was 83.9%; with MOLM14 (SRSF2 genotype: SRSF2 P95H/wt), 78.2%; in the experiment on MOLM14 (SRSF2 genotype: SRSF2 wt/wt), 88.5%. Further, the figures for the cell viability with OCI-AML2 (SRSF2 genotype: P95H/wt) and in the experiment with OCI-AML2 (SRSF2 genotype: wt/wt) were 84.6% and 84.3%, respectively.

In the case of `CONC(=O)c1ccccc1Nc1cc(Nc2cc(C)nn2C(C)C)ncc1Cl`, the cell viability in the experiment on K562 (SRSF2 genotype: SRSF2 P95H/wt) is 91.8% and 101%; in the experiment with K562 (SRSF2 genotype: SRSF2 wt/wt), 105%; with MARIMO (SRSF2 genotype: SRSF2 P95H/wt), 93.2%; in the experiment on MARIMO (SRSF2 genotype: SRSF2 wt/wt), 101%; in the experiment on MOLM14 (SRSF2 genotype: SRSF2 P95H/wt) it was 82.9%; with MOLM14 (SRSF2 genotype: SRSF2 wt/wt) it was 102%. Besides, the values for the cell viability in the experiment on OCI-AML2 (SRSF2 genotype: P95H/wt) and in the experiment on OCI-AML2 (SRSF2 genotype: wt/wt) were 95.8% and 103%, respectively.

Take `C=CC(=O)Nc1ccc2ncnc(Nc3cccc(Br)c3)c2c1`: the cell viability in the experiment on K562 (SRSF2 genotype: SRSF2 P95H/wt) is 66% and 72.7%; in the experiment on K562 (SRSF2 genotype: SRSF2 wt/wt), 71.1%; with MARIMO (SRSF2 genotype: SRSF2 P95H/wt), 70%; with MARIMO (SRSF2 genotype: SRSF2 wt/wt), 86.8%; in the experiment with MOLM14 (SRSF2 genotype: SRSF2 P95H/wt) it was 61.6%; in the experiment on MOLM14 (SRSF2 genotype: SRSF2 wt/wt) it was 81.3%. Besides, the cell viability stood at 50% in the experiment with OCI-AML2 (SRSF2 genotype: P95H/wt) and 50.9% with OCI-AML2 (SRSF2 genotype: wt/wt).

Consider `CCn1c(N)c(C(=O)NC)c(=O)c2ccc(C#CC(C)(O)COC)nc21` (stereo not given), for which the cell viability is 105% and 99.5% in the experiment on K562 (SRSF2 genotype: SRSF2 P95H/wt); 97.9% in the experiment with K562 (SRSF2 genotype: SRSF2 wt/wt); 87.4% in the experiment with MARIMO (SRSF2 genotype: SRSF2 P95H/wt); 93.7% with MARIMO (SRSF2 genotype: SRSF2 wt/wt); 48.1% with MOLM14 (SRSF2 genotype: SRSF2 P95H/wt); 55.5% with MOLM14 (SRSF2 genotype: SRSF2 wt/wt). The cell viability in the experiment with OCI-AML2 (SRSF2 genotype: P95H/wt) and in the experiment with OCI-AML2 (SRSF2 genotype: wt/wt) was 64.6% in each case.

As to `Nc1ccc(S(=O)(=O)Nc2ncccn2)cc1` [Sulfadiazine], the cell viability in the experiment on K562 (SRSF2 genotype: SRSF2 P95H/wt) is 108% and 105%; with K562 (SRSF2 genotype: SRSF2 wt/wt), 108%; in the experiment on MARIMO (SRSF2 genotype: SRSF2 P95H/wt), 114%; in the experiment on MARIMO (SRSF2 genotype: SRSF2 wt/wt), 110%; in the experiment on MOLM14 (SRSF2 genotype: SRSF2 P95H/wt) it was 103%; with MOLM14 (SRSF2 genotype: SRSF2 wt/wt), 108%. Moreover, the cell viability is 111% in the experiment with OCI-AML2 (SRSF2 genotype: P95H/wt) and 110% in the experiment on OCI-AML2 (SRSF2 genotype: wt/wt).

For the compound `Cn1cc(C(=O)[C@@H]2CCc3[nH]cnc3C2)c2ccccc21` [Ramosetron Hydrochloride], the cell viability in the experiment with K562 (SRSF2 genotype: SRSF2 P95H/wt) was 92.3% and 92.8%; with K562 (SRSF2 genotype: SRSF2 wt/wt), 81.9%; with MARIMO (SRSF2 genotype: SRSF2 P95H/wt), 91.2%; with MARIMO (SRSF2 genotype: SRSF2 wt/wt), 94.8%; with MOLM14 (SRSF2 genotype: SRSF2 P95H/wt) it was 96.2%; in the experiment on MOLM14 (SRSF2 genotype: SRSF2 wt/wt) it was 94.1%. The cell viability in the experiment with OCI-AML2 (SRSF2 genotype: P95H/wt) came out at 92.2%; in the experiment with OCI-AML2 (SRSF2 genotype: wt/wt), 89.9%.

`CC(=O)N1c2ccc(-c3ccc(C(=O)O)cc3)cc2[C@H](Nc2ccc(Cl)cc2)C[C@@H]1C`: the cell viability in the experiment on K562 (SRSF2 genotype: SRSF2 P95H/wt) is 59.6% and 63.6%; in the experiment with K562 (SRSF2 genotype: SRSF2 wt/wt), 74.7%; in the experiment on MARIMO (SRSF2 genotype: SRSF2 P95H/wt), 23.6%; in the experiment with MARIMO (SRSF2 genotype: SRSF2 wt/wt) it was 28.7%; with MOLM14 (SRSF2 genotype: SRSF2 P95H/wt) it was 16.3%; with MOLM14 (SRSF2 genotype: SRSF2 wt/wt) it was 14.4%. Further, the figures for the cell viability in the experiment on OCI-AML2 (SRSF2 genotype: P95H/wt) and in the experiment on OCI-AML2 (SRSF2 genotype: wt/wt) were 7.87% and 17.8%, respectively.

For the compound `C[C@@H](N)[C@H]1CC[C@H](C(=O)Nc2ccncc2)CC1`, the cell viability was 105% and 97.4% in the experiment on K562 (SRSF2 genotype: SRSF2 P95H/wt); 102% in the experiment with K562 (SRSF2 genotype: SRSF2 wt/wt); 93.7% with MARIMO (SRSF2 genotype: SRSF2 P95H/wt); 94.6% in the experiment with MARIMO (SRSF2 genotype: SRSF2 wt/wt); 97.2% in the experiment on MOLM14 (SRSF2 genotype: SRSF2 P95H/wt); 96.9% in the experiment on MOLM14 (SRSF2 genotype: SRSF2 wt/wt). Also, the cell viability was determined as 85.9% with OCI-AML2 (SRSF2 genotype: P95H/wt) and 91.2% with OCI-AML2 (SRSF2 genotype: wt/wt).

Take `Cn1nc(C(C)(C)C)cc1C(=O)N[C@@H](Cc1cccc(Cl)c1)C(=O)NCC#N` [Cathepsin Inhibitor 1]: the cell viability was 93.5% and 89.9% in the experiment with K562 (SRSF2 genotype: SRSF2 P95H/wt); 83.2% with K562 (SRSF2 genotype: SRSF2 wt/wt); 93.1% in the experiment on MARIMO (SRSF2 genotype: SRSF2 P95H/wt); 100% with MARIMO (SRSF2 genotype: SRSF2 wt/wt); 92.4% in the experiment with MOLM14 (SRSF2 genotype: SRSF2 P95H/wt); 98.4% with MOLM14 (SRSF2 genotype: SRSF2 wt/wt). Moreover, the figures for the cell viability in the experiment with OCI-AML2 (SRSF2 genotype: P95H/wt) and in the experiment on OCI-AML2 (SRSF2 genotype: wt/wt) were 97.8% and 95.9%, respectively.

Consider `CC=C1C(=O)C[C@H]2[C@@H]3CCC4=CC(=O)CC[C@]4(C)[C@H]3CC[C@]12C` [Guggulsterone E&Z], for which the cell viability in the experiment on K562 (SRSF2 genotype: SRSF2 P95H/wt) is 76% and 84.7%; in the experiment with K562 (SRSF2 genotype: SRSF2 wt/wt) it was 79.3%; with MARIMO (SRSF2 genotype: SRSF2 P95H/wt), 61.7%; with MARIMO (SRSF2 genotype: SRSF2 wt/wt), 72.3%; in the experiment with MOLM14 (SRSF2 genotype: SRSF2 P95H/wt) it was 80.4%; in the experiment with MOLM14 (SRSF2 genotype: SRSF2 wt/wt) it was 89.3%. In addition, the cell viability came to 71.8% in the experiment with OCI-AML2 (SRSF2 genotype: P95H/wt) and 76.7% in the experiment on OCI-AML2 (SRSF2 genotype: wt/wt).

For the origin of these results see the supplement of paper PMC10981050.
